Measurements: PubChem BioAssay AID1508600 (Functional Genomics Laboratory (NCATS/FGL), 2020)
The campaign covered roughly 53,000 sequences. About 3,700 (7%) were called active.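 Rule for the calls: active = gene knockdowns whose robust z-score for IL-1 alpha signal is at least 2 or at most -2, so actives lie on both sides; inactive = the rest.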 This excerpt belongs to a sample that is enriched for actives.

test: Components of the Cytosolic LPS Sensing Pathway: Gene Identification via Genome-wide siRNA Screen; details: RAW264.7 macrophages, IL-1a HTRF, actives lie on both sides, screened at 100 nM (by protocol), cells primed 5 h with Pam3CSK4 first;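 note: robust z of the log signal after scaling to non-targeting control siRNA wells of the plate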
Summary of the method: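 Supernatant IL-1a by HTRF from RAW264.7 cells primed with Pam3CSK4 (5 hours) and transfected with LipidA (24 hour) after 48h siRNA knockdown at 100 nM; cell viability checked with CellTiter-Glo.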

| Sequence | z-score |
| --- | --- |
| GGGACUUAGAAACAAUCCATT against Hsd3b4 | 1.77 (inactive) |
| GGCCGCAUACUGAUGAAAGTT against Scgn | -0.395 (inactive) |
| CCUAUACAUGCUACUGAACTT against Itga9 | -0.723 (inactive) |
| GGUAUAUGGACUGGUGGAUTT against Hrh2 | 0.41 (inactive) |
| GGAUCCUAGCCUUUUAUCATT against Cep70 | -1.11 (inactive) |
| CGACUGUCGUUUGUUGAUGTT against Tktl2 | -0.766 (inactive) |
| GCUCUGAAAUGUCUCUCCATT against H2-D1 | -0.613 (inactive) |
| GGAACUUCGUCAGUACAUUTT against Setdb1 | 5.77 (active) |
| GCUUAUAAGAGUCUAUCUUTT against Stam | -0.217 (inactive) |
| GGAGACUGACAAGAAAAUUTT against Gm16367 | -0.967 (inactive) |
| GGAGUACAUGGUACACGUUTT against Fut8 | 1.52 (inactive) |
| GGUUGUAAUAGCCUUAGCCTT against Rassf8 | -2.87 (active) |
| GCGGAGGAUAGAGCAAAUUTT against Upf3b | -0.0448 (inactive) |
| GGACUUACCUUUAACCAACTT against Slc30a4 | 0.42 (inactive) |
| GCGAAUGUGUGUAUUCUGGTT against BC055324 | -0.791 (inactive) |
| GGUGGAGGUGUGAUGGAUUTT against Slamf1 | 5.09 (active) |
| CCCUGUAAAGAUCGAGAAGTT against Zfp296 | 0.241 (inactive) |
| GGUGAAGGUGAACAAGGACTT against Myh9 | 2.92 (active) |
| CCGCUACCAGAUAAACUCGTT against BC053393 | 0.984 (inactive) |
| GGGCCAAGGAAGAACUUCATT against Clec12a | -0.655 (inactive) |
| GGCAAUUUCUAAACAGGGATT against Atp6v1f | -2.01 (active) |
| GCCACUGGUUCCAAUCGUCTT against Ncs1 | -0.354 (inactive) |

| Sequence | z-score |
| --- | --- |
| CCAGUGGAGUAAACUGUAATT against Ltbp1 | 2.24 (active) |
| GGUUUUGAGAUUGAAAGAATT against Myof | -0.344 (inactive) |
| GGAUGCUCUAGUUCCAUUATT against Aym1 | 0.51 (inactive) |
| GGACUUUUGUGUAUAGUUATT against Smad1 | 1.59 (inactive) |
| GGGCUACUCAGCCUAUAGUTT against Asic4 | 1.22 (inactive) |
| GUGUGCUUGAUGGAGACCATT against Riiad1 | 2.25 (active) |
| GGAAGCAUUCCAAUGGUAGTT against Cyp2c39 | -0.532 (inactive) |
| GCUCUGAUGUCAACCUUCCTT against Fam174c | -2.23 (active) |
| GGACGGUAACAACUACAAUTT against Polg | 1.63 (inactive) |
| GGAGACCUGUGACUCCUUATT against 4932415M13Rik | 1.9 (inactive) |
| GGUGUCUCUCCAGGAUAACTT against Ctrl | -0.511 (inactive) |
| GCUCACUUGAUUCUGGUAATT against Ifnz | 0.416 (inactive) |
| GCAUUUCGUCAGGGCAAAATT against Fuca1 | -0.515 (inactive) |
| GGAAAUGGCCUCCAUGAGATT against Krt14 | 0.734 (inactive) |
| CGUACAACACGGAAACCUATT against Paqr5 | -0.448 (inactive) |
| GGAACUAAUGUGCAGGAGGTT against Suclg2 | 0.459 (inactive) |
| CGCCUUAUAAUAUACCUAUTT against Clmp | 1.12 (inactive) |
| GGCAGUGAAGAGAAGAAGUTT against Trub2 | -0.835 (inactive) |
| GGAAAGGCUCAAUGAGAGCTT against Nipa2 | -3.3 (active) |
| GGUGGUUGAAGAAAUGGCUTT against Timm8a1 | -0.364 (inactive) |
| CCAGAUAAUAAUUUGGAUGTT against Dhx9 | 0.0852 (inactive) |
| CCAUAGUUUUGGUUACCAATT against E330037G11Rik | -0.213 (inactive) |

| Sequence | z-score |
| --- | --- |
| GGAGAGAGAUGAAAUUUGATT against Kif26b | 1.79 (inactive) |
| GAGUUGGCUCGAAACUGCCTT against Fbxl15 | 3.54 (active) |
| GCAGAUACUGAGAUGCUAUTT against Dkk4 | 2.24 (active) |
| GGAAAUUGGGACUCACAUCTT against Trappc13 | -0.0912 (inactive) |
| CCUAUGUCCACCACAAAUGTT against Ifi209 | -0.14 (inactive) |
| CCUAUGUAUCUCAUCGCUGTT against Sox11 | 0.819 (inactive) |
| CCACAAUUUUUUCUGCCUCTT against Olfr492 | -0.694 (inactive) |
| CCUGGCAUAAGUGGUUUUATT against Zfp82 | 1.13 (inactive) |
| GGGUCAGAACACGUACGAGTT against Gnaz | 1.06 (inactive) |
| CGGAAUAUAGAAUGAAACCTT against Cd200r3 | 0.731 (inactive) |
| GGAACAAAACAAAUAGCUATT against Vstm2a | 1.79 (inactive) |
| GGCCAUUCUUUGUCACCCATT against Os9 | -2.87 (active) |
| GGACAGAAAGGUACCCUUATT against Slc30a5 | 0.461 (inactive) |
| GGCCACUUCGUGUUCUUUUTT against Hoxa10 | 2.08 (active) |
| GCCAAGCUUGUCCAUUGAUTT against Akap9 | -0.443 (inactive) |
| CGUGUACCAGCUACCUAAGTT against Phc2 | -1.31 (inactive) |
| GCUCACAUGUUUUAGGUGATT against Poc5 | 0.756 (inactive) |
| GGCUCUAAUGUAAUGAAUCTT against Fgf10 | 0.259 (inactive) |
| GGACAGUAUGAAUUUGAAUTT against Lcp1 | 2.44 (active) |
| GGAUACCCUGGAGUUUAUATT against Prss42 | 0.941 (inactive) |
| GCAGGGAGGCAUCUUCUUUTT against Olfr3 | -0.22 (inactive) |
| GCCUUUACUGGAUUCAUUGTT against Acadm | 2.53 (active) |

| Sequence | z-score |
| --- | --- |
| GCACGACUACUUCUCAAAUTT against Prpf6 | 0.376 (inactive) |
| GGAGGUGGAAUCUUUCCCUTT against Aplp1 | -1.68 (inactive) |
| GGCUAGCUACACAGUCUCATT against Plscr2 | 0.376 (inactive) |
| CCCAAUUUUUAGUUGCUAATT against Rab2b | 0.0495 (inactive) |
| GGGUAUGAUAUGUUAAUGATT against Ndufaf7 | -0.434 (inactive) |
| AACCAGAGGUCCUAAAUACTT against Mmp28 | -0.948 (inactive) |
| GGAUCAUGGAUAUACCACCTT against Smarcb1 | -1.72 (inactive) |
| GGAAAUUUCAGAGCUCAAGTT against Trpc2 | -2.81 (active) |
| CCAGAGCCCAAGCCAAGUUTT against Nanos3 | 0.639 (inactive) |
| GGUCUAUGAAGAGAAGACUTT against Mtres1 | 0.8 (inactive) |
| CCCUAAUGAAUGGUCUCAUTT against Tmem74 | -0.176 (inactive) |
| UGAGGAGAGUUUCCGAGUGTT against H2-Q6 | -0.0985 (inactive) |
| GGAGAUUUCUUCCAUGGUCTT against Hspa2 | 0.445 (inactive) |
| GGAAGAUCCUCGAUAGUCATT against Rgs7 | 1.2 (inactive) |
| GGGUUUCUUGAUUCUGACCTT against Ccl5 | -2.33 (active) |
| GGGCAUGUGGAUGACUGAUTT against Gnptg | 2.04 (active) |
| GACCUUCGACACCGACAAATT against Rtl8c | 3.29 (active) |
| GCCAUCUGCUUUAACCUCUTT against Aebp2 | 0.238 (inactive) |
| GGCUUACUAACAGUUUUUGTT against Gem | -0.29 (inactive) |
| GCGAAAGAUAUUGUGGAAGTT against Dixdc1 | -0.511 (inactive) |
| CCAUGAGGAUGAUUACCUATT against Cnga2 | -0.947 (inactive) |
| GCUUUCCGGAAUACGAGCUTT against Snapc3 | -0.638 (inactive) |

| Sequence | z-score |
| --- | --- |
| GGAAAUGCUCCUCUAGGAUTT against Ppcs | 0.039 (inactive) |
| GGUGGAAAGUGCAUAGACATT against Notch3 | 0.789 (inactive) |
| GGACAGAUGGAAUAGUGAATT against Klra10 | -0.657 (inactive) |
| CCAUUUUUACCUACAUCCATT against Olfr452 | 2.43 (active) |
| GGCCAGAUAGCAAAACAGCTT against Mpst | 0.897 (inactive) |
| GGAGAAUUAAAAUGUGAAGTT against Hsd17b4 | 0.161 (inactive) |
| GCAUCUUAACACAUGUAAATT against Zfp369 | -0.834 (inactive) |
| GGCAGUUAGUAAGUUUAAATT against Eif5a2 | 1.22 (inactive) |
| CGAUGCUGUGGAACUGCACTT against Ptgfrn | 0.417 (inactive) |
| GGACCAAAAUCUAGAAUACTT against Zfp629 | -0.898 (inactive) |
| GCUGACCAUUUUGAUGCCCTT against Adi1 | -0.0381 (inactive) |
| GGAUCUUCUGGAUAGAAUGTT against Prc1 | 1.16 (inactive) |
| GCUCCUCAUGAUAUUGGCCTT against Nagk | 0.239 (inactive) |
| GGGCUGAUGCUUAAACAAATT against Vmn1r72 | -2.19 (active) |
| GAGAACAAGCCUAAGCCCATT against V1rb5 | 1.44 (inactive) |
| GGUUUCCAUAUUUGGAUCCTT against Dhx40 | 0.0331 (inactive) |
| GGUGUAAGAGCUUUGGCCUTT against Gm5420 | 2.35 (active) |
| GGAUCCUCUCAUUAAGAAATT against Gabra1 | -1.15 (inactive) |
| GGAGUUCCUCAUGAAGAUGTT against Tmem241 | -1.27 (inactive) |
| GCUCUGUUAAGGAAGAACATT against Safb2 | 2.02 (active) |
